Laboratory results published in PMC10163288.
These entries were drawn from the full list. The true hit rate is not given.

B1: il2ra_site2_3nfp_normal_mot_HHH_b2_00429_000000100_0001_21_37_H_._HHH_b1_08311_0001_0000300035_0000001_0 (protein)
chain: SSSSDEEVERLIEEAEELLRNGNPEEAKRVISRATDLAYEAGDHRLFALLVDLVAVVAHLLSSSS
B2: il2ra_site2_3nfp_normal_mot_HHH_b2_04451_000000238_0001_21_37_H_._HHH_b2_06904_0001_0000300014_0000001_0 (protein)
chain: SSSSSSDEEEIEELLELVEKIDDQLERLQVLLEASKLAAELGDEELAREVLRLFAEIQSSSSSSS
B3: il2ra_site1_3nfp_normal_mot_0eddeacbb14b769e73e254714f31e2f9_0001_af2_000000052_0001_37_51_H_._HHH_b1_00975_af2_0002_0000100004_0000001_0 (protein)
chain: SSSSSDEEELRERVEELLEEAKHVSEEEASRLIEEAYRLVQENGNQELADLIYRVMREMISSSSS
B4: il2ra_site2_3nfp_sap_4_mot_HHH_b2_00168_000000180_0001_1_21_H_._HHH_b2_05578_af2_0001_0000500013_0000001_0_0001 (protein)
chain: SSSSDDVEEYLRAALALAREAIKQGDEELAEKILEMIRKAAEDAKDEEALEEAEELLKLVGSSSS
B5: il2ra_site2_3nfp_normal_mot_HHH_b2_06150_000000217_0001_39_53_H_._HHH_b1_03322_0001_0000100005_0000001_0 (protein)
chain: SSSSDIEERIEELLEEAKELIENGDPERAQEVLQEATHLAYEIRNSELFMRVAELLYLLRSSSSS
B6: il2ra_site1_3nfp_sap_8_mot_HHH_b1_04221_000000040_0001_40_56_H_._16d56542c9725820401ab7c11c235cbe_0001_0001_0000300014_0000001_0_0001 (protein)
chain: SSSSNEAAREATELMREIRRLLKEGNPEEARKLLEELEELAERNNDPVLKWLVRQFEESINSSSS
B7: il2ra_site1_1z92_sap_8_mot_a31c9f16200a66e5ad31ddff700483a3_0001_1_000000069_0001_19_32_H_._HHH_b1_08052_0001_0000300018_0000001_0_0001_af2pred_0001_af2pred (protein)
chain: SSSSEESLRRLAERLVEDAAKLADLSEEQKEELEELAEELIKRGVDPHEIAKELERLADELSSSS
B8: il2ra_site2_3nfp_normal_mot_HHH_b2_00429_000000100_0001_21_37_H_._HHH_b2_03374_0001_0000300044_0000001_0_af2pred_0001_1_af2pred_swapped (protein)
chain: SSSSNHEEFALRAALISLKLAVEAGNEELVRRLYEDAERAAKNANDPEVLEELERVFEEFHSSSS
B9: il2ra_site2_2erj_sap_17_mot_HHH_b2_05720_000000165_0001_1_18_H_._HHH_b2_07625_af2_0001_0000700024_0000001_0_0001 (protein)
chain: SSSSSDEEEREAERITEEIEERIDDPEERLREFFRVAVELLREGDPRTAHILLRLAQEGSSSSSS
B10: il2ra_site2_2erj_sap_24_mot_4428453eb85d3cbdb794fa6b82d21c19_0001_000000044_0001_14_30_H_._HHH_b2_00328_0001_0000300019_0000001_0_0001 (protein)
chain: SSSSDELHRLYELANEILHALSRGDEELVEELLEELEKLAEEADSRVAKENVEALRKHLDSSSSS
B11: il2ra_site1_2b5i_normal_mot_f5ff40796168375b462bec8614a1db4a_0001_1_000000138_0001_53_65_H_._HHH_b1_04161_0001_0000400021_0000001_0_af2pred_dldesign_0_af2pred (protein)
chain: SSSSSLRELVEEIIAEVKRLVAEGKLEEARKLAILALRLARKAEDPELVARVEALLETLESSSSS
B12: il2ra_site2_3nfp_normal_mot_HHH_b2_06150_000000217_0001_39_53_H_._HHH_b2_05434_af2_0001_0000100005_0000001_0 (protein)
chain: SSSSDEEEVEKLLKKAEELRERGNPEEARKLLREATQIAYERRDSELFFLVAEVLFEVLLSSSSS
B13: il2ra_site1_1z92_normal_mot_HHH_b2_00827_000000099_0001_20_37_H_._HHH_eva_0327_af2_0001_0000100007_0000001_0 (protein)
chain: SSEEELEELVEKIREVAEEKGDERLRRALERARFVLRELELGANSERAREIAEEAIKALYKTVVS
B14: il2ra_site1_3nfp_normal_mot_HHH_b1_04049_af2_000000244_0001_42_55_H_._HHH_b1_01786_0001_0000400012_0000001_0_af2pred_0001_af2pred (protein)
chain: SSSSDDKKRIQKLLREIMRLSKEGDEEEAEKLLEEVEELAREAGDPVAELLVELLKKILNSSSSS
B15: il2ra_site1_1z92_normal_mot_1581cc1c700002558836ca695aafbf97_0001_1_af2_000000099_0001_17_32_H_._HHH_b2_05050_0001_0000200017_0000001_0_af2pred_0001_af2pred (protein)
chain: SSSSDEEVERLVEELVEEFNLSEEEEKELRRIARSAEELGADPELVKKALEHFVEFLKRKGSSSS
B16: il2ra_site1_1z92_normal_mot_HHH_b1_04604_af2_000000029_0001_42_56_H_._HHH_b2_03915_0001_0000100005_0000001_0_af2pred_0001_af2pred (protein)
chain: SSSSDAELAAEADELLAEGNPEKVEEVLEEIRRAAEERDSRRLKEILENLEEELRELEEESSSSS
B17: il2ra_site1_2b5i_sap_12_mot_HHH_b2_04463_af2_000000056_0001_43_55_H_._HHH_b2_02114_af2_0001_0000100003_0000001_1_0001 (protein)
chain: SSSSNEAAREARELMEKLDEAFRRGDEELLEELLEEIEEFLKEQDDKFLRLAMEQVREELSSSSS
B18: il2ra_site2_3nfp_normal_mot_HHH_b1_03557_000000106_0001_41_55_H_._HHH_b2_00561_0001_0000400025_0000001_0_af2pred_0001_1_af2pred_swapped (protein)
chain: SSSSSDEEREEVEELLEEAEHIEDEREVFIVLVEAFFLALELRDPELERLVREFLKEFRSSSSSS
B19: il2ra_site1_1z92_normal_mot_HHH_b1_03515_000000289_0001_1_19_H_._HHH_b1_01554_af2_0001_0000200013_0000001_0 (protein)
chain: SSSSSSEHAARAIVKVLVRVARLSEEQEKELQELAEELVKRGYSLLEIIKILDRVAVELSSSSSS

Target: il2ra, P01589
Sequence (P01589 whole entry): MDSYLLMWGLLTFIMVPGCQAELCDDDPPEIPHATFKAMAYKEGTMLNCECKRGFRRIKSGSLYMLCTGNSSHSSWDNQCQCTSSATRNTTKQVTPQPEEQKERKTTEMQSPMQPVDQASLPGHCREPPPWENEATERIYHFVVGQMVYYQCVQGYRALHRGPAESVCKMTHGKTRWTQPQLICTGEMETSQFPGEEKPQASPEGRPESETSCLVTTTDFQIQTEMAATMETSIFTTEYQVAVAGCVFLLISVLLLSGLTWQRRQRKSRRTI
Experiment: yeast display titration

Row | Binder | apparent Kd
1 | B1 | no binding seen (inactive)
2 | B2 | no binding seen (inactive)
3 | B3 | no binding seen (inactive)
4 | B4 | no binding seen (inactive)
5 | B5 | no binding seen (inactive)
6 | B6 | no binding seen (inactive)
7 | B7 | no binding seen (inactive)
8 | B8 | no binding seen (inactive)
9 | B9 | no binding seen (inactive)
10 | B10 | no binding seen (inactive)
11 | B11 | no binding seen (inactive)
12 | B12 | no binding seen (inactive)
13 | B13 | no binding seen (inactive)
14 | B14 | no binding seen (inactive)
15 | B15 | no binding seen (inactive)
16 | B16 | no binding seen (inactive)
17 | B17 | no binding seen (inactive)
18 | B18 | no binding seen (inactive)
19 | B19 | no binding seen (inactive)
